# Reference: PMC7862700, “An all-to-all approach to the identification of sequence-specific readers for epigenetic DNA modifications on cytosine”
# What was measured:
# Assay in all cases: DAPPL (digital affinity profiling via proximity ligation, sequencing); 10 mM Tris-HCl pH 7.5, 50 mM NaCl, 1 mM DTT, 4% glycerol, room temperature, 30 min; GST-TFs on glutathione beads, 16-mer random dsDNA library, 0.1% formaldehyde crosslink after washing; high values mean tight binding
# Details in all cases: protein: recombinant; tags: N-terminal GST; dsDNA, one strand shown
# FLI1 = target: T1, FLI1 (Homo sapiens, UniProt Q01543 1-452)
# T1 sequence: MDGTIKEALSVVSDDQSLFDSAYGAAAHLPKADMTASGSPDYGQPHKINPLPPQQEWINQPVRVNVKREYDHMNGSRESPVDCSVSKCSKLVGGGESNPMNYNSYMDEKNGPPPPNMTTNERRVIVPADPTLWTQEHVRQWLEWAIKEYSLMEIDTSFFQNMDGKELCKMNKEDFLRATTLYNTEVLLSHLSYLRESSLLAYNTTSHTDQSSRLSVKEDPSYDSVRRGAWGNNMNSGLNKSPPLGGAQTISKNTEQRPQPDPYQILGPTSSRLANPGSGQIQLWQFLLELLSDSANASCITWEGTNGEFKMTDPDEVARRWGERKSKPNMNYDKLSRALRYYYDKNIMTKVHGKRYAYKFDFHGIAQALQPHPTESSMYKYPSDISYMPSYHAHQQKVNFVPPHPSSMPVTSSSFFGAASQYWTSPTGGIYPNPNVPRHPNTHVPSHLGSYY
# In short: (§1)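 GST fusions of human transcription factors were expressed in yeast and captured with glutathione beads. Once given DNA barcodes and pooled alongside a tag-only sample, they were incubated for 30 min at room temperature with 200 nmole of a random double-stranded 16-mer DNA library in Tris/NaCl/DTT/glycerol buffer, then washed, crosslinked (0.1% formaldehyde), proximity-ligated, PCR-amplified and sequenced on an Illumina NextSeq500. The binding signal of each hexamer is its read frequency for a factor divided by its frequency for the tag-only sample.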
# ELK1 = target: T2, ELK1 (Homo sapiens, UniProt P19419 1-428)
# T2 sequence: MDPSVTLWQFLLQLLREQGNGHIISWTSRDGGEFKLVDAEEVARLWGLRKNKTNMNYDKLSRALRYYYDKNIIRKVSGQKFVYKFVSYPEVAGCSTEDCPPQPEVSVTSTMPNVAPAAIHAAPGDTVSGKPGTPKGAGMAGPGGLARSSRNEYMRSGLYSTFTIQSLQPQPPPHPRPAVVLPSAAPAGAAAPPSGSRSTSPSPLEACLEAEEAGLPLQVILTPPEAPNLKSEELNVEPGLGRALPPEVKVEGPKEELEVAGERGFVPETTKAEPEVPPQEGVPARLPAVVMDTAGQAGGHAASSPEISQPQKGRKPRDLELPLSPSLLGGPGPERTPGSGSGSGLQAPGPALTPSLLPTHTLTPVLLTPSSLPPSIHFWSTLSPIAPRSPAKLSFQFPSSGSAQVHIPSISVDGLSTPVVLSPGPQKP
# In short: as §1
# GABPA = target: T3, GABPA (Homo sapiens, UniProt Q06546 1-454)
# T3 sequence: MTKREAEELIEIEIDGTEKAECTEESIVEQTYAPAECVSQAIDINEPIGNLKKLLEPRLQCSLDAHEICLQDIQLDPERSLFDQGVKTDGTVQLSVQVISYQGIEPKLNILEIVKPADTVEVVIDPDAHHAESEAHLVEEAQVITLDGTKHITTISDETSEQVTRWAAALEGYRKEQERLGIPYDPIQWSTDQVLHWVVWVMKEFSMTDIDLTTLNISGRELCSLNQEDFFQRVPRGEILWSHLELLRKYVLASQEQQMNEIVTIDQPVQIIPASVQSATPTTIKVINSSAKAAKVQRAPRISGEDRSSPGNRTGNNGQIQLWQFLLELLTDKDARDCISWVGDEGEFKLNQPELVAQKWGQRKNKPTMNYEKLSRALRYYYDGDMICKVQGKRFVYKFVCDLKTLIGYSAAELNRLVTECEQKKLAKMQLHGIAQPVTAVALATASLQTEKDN
# In short: as §1
# ERG = target: T4, ERG (Homo sapiens, UniProt P11308 1-479)
# T4 sequence: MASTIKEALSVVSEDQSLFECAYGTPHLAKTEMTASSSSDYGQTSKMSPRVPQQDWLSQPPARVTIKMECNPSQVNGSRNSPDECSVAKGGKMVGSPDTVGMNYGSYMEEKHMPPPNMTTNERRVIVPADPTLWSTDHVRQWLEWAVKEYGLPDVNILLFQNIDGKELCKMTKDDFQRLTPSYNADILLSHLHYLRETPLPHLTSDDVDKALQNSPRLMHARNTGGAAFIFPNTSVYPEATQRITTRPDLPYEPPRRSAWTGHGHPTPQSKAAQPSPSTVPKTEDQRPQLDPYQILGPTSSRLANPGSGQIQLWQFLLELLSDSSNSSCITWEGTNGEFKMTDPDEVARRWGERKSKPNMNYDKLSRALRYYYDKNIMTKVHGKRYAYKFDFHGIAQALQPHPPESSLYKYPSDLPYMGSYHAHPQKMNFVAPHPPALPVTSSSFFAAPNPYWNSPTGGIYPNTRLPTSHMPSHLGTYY
# In short: as §1
# ELF1 = ELF1 (Homo sapiens, UniProt P32519 1-619)
# Sequence of ELF1 (P32519 whole entry): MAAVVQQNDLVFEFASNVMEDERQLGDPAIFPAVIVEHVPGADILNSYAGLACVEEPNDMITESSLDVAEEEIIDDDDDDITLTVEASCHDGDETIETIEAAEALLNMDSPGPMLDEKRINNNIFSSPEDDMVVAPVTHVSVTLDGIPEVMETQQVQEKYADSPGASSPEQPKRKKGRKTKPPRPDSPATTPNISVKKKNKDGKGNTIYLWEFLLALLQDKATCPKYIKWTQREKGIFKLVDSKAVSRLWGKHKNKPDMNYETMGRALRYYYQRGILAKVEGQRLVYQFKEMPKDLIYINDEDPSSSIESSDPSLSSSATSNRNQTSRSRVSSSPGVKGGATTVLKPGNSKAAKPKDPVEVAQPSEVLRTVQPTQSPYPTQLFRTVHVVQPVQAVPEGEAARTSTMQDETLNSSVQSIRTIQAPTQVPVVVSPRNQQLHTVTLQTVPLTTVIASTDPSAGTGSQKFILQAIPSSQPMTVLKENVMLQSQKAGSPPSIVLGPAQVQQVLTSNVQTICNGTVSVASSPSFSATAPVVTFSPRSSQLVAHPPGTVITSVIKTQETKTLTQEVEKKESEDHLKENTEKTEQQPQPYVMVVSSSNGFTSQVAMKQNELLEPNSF
# In short: as §1
# EHF = target: T5, EHF (Homo sapiens, UniProt Q9NZC4 1-300)
# T5 sequence: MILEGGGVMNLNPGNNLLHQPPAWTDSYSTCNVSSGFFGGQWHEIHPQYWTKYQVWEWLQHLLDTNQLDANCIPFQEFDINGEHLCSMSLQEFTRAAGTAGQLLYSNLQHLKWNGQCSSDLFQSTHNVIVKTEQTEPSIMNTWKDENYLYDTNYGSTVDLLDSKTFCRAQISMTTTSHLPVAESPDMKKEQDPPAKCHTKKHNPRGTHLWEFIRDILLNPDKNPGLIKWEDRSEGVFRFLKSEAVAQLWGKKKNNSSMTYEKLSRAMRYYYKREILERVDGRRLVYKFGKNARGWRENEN
# In short: as §1
# SPI1 = SPI1 (Homo sapiens, UniProt P17947 1-270)
# In short: as §1
# SPIB = SPIB (Homo sapiens, UniProt Q01892 1-262)
# Sequence of SPIB (Q01892 whole entry): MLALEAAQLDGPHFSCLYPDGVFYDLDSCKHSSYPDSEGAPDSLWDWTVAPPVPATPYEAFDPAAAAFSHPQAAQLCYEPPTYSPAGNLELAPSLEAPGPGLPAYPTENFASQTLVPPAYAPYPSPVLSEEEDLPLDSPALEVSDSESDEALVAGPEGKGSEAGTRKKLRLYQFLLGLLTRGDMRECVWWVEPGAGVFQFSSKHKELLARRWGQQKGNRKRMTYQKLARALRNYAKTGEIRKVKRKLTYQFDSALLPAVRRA
# In short: as §1
# ELK3 = target: T6, ELK3 (Homo sapiens, UniProt P41970 1-407)
# T6 sequence: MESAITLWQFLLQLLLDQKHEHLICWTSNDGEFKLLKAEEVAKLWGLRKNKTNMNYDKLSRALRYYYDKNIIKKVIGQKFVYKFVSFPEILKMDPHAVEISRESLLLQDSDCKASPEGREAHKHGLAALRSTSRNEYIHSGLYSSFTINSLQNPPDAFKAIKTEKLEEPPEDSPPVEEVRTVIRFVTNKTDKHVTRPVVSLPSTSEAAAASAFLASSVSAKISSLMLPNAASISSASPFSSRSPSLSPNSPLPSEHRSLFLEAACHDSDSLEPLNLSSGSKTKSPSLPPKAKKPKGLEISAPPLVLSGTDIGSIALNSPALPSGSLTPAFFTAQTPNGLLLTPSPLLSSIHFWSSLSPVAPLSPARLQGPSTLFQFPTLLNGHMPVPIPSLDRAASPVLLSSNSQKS
# In short: as §1
# FEV = target: T7, FEV (Homo sapiens, UniProt Q99581 1-238)
# T7 sequence: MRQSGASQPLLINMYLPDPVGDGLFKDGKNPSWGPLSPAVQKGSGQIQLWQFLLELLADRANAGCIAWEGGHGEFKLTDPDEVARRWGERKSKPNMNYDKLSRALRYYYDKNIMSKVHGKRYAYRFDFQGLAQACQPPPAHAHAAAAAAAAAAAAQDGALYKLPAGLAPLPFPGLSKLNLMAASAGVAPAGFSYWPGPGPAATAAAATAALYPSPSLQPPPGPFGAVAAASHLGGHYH
# In short: as §1
# ETV5 = ETV5 (Homo sapiens, UniProt P41161 1-510)
# Sequence of ETV5 (P41161 whole entry): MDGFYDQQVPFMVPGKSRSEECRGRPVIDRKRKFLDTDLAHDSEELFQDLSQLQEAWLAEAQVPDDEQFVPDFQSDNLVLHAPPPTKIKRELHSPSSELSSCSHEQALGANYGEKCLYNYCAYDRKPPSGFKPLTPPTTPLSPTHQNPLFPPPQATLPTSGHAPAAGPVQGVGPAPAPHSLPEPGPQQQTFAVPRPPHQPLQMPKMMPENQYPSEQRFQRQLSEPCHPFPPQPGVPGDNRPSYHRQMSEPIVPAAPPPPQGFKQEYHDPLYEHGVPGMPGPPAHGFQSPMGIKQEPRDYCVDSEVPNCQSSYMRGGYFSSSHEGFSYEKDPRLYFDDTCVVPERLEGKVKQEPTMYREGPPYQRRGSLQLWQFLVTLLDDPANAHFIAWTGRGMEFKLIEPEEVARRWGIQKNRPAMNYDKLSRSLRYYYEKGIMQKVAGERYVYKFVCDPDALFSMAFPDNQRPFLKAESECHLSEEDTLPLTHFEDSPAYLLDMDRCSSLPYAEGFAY
# In short: as §1
# ELF4 = ELF4 (Homo sapiens, UniProt Q99607 1-663)
# Sequence of ELF4 (Q99607 whole entry): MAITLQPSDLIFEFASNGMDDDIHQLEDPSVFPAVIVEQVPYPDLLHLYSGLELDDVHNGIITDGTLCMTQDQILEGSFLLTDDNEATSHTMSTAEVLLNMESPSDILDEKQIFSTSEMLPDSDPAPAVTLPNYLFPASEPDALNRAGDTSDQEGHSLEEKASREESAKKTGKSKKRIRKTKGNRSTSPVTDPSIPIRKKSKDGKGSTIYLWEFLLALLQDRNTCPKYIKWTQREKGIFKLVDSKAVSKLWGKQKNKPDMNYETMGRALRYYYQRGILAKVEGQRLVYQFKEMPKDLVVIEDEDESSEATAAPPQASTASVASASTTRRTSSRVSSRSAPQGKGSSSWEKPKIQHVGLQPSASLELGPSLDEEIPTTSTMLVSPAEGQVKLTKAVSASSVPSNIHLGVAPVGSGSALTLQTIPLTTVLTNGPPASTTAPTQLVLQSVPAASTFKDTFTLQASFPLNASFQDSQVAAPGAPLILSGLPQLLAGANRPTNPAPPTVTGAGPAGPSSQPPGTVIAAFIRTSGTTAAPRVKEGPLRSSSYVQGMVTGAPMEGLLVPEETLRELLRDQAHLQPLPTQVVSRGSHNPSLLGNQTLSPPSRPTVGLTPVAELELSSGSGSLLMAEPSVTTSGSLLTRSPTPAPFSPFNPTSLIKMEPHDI
# In short: as §1
# ETV1 = ETV1 (Homo sapiens, UniProt P50549 1-477)
# Sequence of ETV1 (P50549 whole entry): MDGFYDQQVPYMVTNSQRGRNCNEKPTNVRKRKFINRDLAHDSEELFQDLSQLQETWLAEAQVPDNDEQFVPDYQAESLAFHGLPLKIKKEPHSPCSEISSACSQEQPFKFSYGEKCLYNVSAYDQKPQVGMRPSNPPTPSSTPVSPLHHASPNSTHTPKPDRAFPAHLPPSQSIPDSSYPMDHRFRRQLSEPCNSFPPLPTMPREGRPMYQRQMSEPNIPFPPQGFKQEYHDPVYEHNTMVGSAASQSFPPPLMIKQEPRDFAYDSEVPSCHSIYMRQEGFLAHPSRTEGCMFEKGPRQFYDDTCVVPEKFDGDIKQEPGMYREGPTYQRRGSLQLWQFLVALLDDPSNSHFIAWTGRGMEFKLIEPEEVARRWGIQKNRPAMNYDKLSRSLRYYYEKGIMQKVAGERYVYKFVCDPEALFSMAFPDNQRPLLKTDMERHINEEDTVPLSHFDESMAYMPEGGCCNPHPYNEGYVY
# In short: as §1
# ERF = target: T8, ERF (Homo sapiens, UniProt P50548 1-548)
# T8 sequence: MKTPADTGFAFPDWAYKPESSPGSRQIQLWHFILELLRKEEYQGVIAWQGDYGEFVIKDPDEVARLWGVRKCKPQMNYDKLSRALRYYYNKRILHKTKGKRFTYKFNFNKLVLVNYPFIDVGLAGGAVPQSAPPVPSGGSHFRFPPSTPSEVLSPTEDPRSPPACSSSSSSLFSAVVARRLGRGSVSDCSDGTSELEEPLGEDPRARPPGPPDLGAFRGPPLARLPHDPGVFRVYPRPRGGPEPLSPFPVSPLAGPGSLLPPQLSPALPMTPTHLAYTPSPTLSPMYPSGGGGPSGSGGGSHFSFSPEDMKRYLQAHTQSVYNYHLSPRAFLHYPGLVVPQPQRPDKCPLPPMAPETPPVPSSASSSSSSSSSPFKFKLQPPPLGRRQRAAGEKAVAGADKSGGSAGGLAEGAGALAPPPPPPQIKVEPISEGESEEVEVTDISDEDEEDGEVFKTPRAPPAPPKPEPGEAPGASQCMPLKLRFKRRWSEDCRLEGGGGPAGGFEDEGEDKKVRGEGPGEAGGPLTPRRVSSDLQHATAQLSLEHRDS
# In short: as §1
# ETV3L = target: T9, ETV3L (Homo sapiens, UniProt Q6ZN32 1-361)
# T9 sequence: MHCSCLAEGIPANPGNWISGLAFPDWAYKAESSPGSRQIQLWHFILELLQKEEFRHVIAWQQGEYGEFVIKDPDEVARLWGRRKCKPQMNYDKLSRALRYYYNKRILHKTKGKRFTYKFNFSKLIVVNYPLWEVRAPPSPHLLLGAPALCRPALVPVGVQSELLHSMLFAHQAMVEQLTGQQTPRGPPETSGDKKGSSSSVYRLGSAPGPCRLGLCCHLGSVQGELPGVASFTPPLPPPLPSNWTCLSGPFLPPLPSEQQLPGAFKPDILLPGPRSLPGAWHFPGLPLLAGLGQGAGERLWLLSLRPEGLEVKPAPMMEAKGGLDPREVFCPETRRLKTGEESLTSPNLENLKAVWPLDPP
# In short: as §1
# ETS2 = target: T10, ETS2 (Homo sapiens, UniProt P15036 1-469)
# T10 sequence: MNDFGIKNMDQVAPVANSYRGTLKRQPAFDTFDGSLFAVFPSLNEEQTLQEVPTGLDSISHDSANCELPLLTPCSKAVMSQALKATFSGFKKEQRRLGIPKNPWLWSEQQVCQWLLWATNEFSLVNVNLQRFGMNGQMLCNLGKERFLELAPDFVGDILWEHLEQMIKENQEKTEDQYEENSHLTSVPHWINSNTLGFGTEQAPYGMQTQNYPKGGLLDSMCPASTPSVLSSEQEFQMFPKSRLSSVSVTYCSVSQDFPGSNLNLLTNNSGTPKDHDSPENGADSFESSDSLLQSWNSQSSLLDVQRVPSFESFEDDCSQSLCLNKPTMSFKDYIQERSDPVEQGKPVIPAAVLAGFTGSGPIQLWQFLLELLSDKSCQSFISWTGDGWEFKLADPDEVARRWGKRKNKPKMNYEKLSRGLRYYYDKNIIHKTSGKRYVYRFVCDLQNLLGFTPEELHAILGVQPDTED
# In short: as §1
# ELF5 = target: T11, ELF5 (Homo sapiens, UniProt Q9UKW6-2 1-255)
# T11 sequence: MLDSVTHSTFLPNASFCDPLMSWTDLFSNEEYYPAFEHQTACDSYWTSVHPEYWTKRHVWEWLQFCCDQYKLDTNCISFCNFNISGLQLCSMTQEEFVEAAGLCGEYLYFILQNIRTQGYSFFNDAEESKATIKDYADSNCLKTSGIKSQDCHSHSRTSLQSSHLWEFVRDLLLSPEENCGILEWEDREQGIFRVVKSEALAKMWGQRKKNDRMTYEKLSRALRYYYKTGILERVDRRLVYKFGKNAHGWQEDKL
# In short: as §1
# ETV3 = target: T12, ETV3 (Homo sapiens, UniProt P41162-2 1-143)
# T12 sequence: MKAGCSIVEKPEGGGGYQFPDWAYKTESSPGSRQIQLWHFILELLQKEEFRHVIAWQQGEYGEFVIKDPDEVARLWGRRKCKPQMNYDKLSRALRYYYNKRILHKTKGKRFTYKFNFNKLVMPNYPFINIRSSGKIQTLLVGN
# In short: as §1
# ETV6 = ETV6 (Homo sapiens, UniProt P41212 1-452)
# Sequence of ETV6 (P41212 whole entry): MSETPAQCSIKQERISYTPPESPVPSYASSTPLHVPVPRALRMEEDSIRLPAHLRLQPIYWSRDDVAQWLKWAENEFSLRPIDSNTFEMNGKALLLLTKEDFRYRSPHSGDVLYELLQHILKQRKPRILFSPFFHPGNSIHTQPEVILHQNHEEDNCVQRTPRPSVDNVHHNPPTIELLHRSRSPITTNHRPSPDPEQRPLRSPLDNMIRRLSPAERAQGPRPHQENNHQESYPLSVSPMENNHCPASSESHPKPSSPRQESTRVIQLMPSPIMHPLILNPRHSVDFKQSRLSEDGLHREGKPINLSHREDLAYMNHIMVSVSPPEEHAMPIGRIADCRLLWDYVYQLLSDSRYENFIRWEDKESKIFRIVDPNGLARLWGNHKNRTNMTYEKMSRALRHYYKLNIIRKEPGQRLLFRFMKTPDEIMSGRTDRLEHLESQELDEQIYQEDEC
# In short: as §1
sequence,measurement,setting,value
ATTGGC,binding signal,FLI1,"1.23 fold enrichment (6-mer frequency, TF over GST control)"
same,binding signal,ELK1,"1.11 fold enrichment (6-mer frequency, TF over GST control)"
same,binding signal,GABPA,"1.09 fold enrichment (6-mer frequency, TF over GST control)"
same,binding signal,ERG,"1.05 fold enrichment (6-mer frequency, TF over GST control)"
same,binding signal,ELF1,"1.13 fold enrichment (6-mer frequency, TF over GST control)"
same,binding signal,EHF,"1.15 fold enrichment (6-mer frequency, TF over GST control)"
same,binding signal,SPI1,"1.01 fold enrichment (6-mer frequency, TF over GST control)"
same,binding signal,SPIB,"1.13 fold enrichment (6-mer frequency, TF over GST control)"
same,binding signal,ELK3,"1.16 fold enrichment (6-mer frequency, TF over GST control)"
same,binding signal,FEV,"1.13 fold enrichment (6-mer frequency, TF over GST control)"
same,binding signal,ETV5,"1.07 fold enrichment (6-mer frequency, TF over GST control)"
same,binding signal,ELF4,"1.14 fold enrichment (6-mer frequency, TF over GST control)"
same,binding signal,ETV1,"1.11 fold enrichment (6-mer frequency, TF over GST control)"
same,binding signal,ERF,"1.15 fold enrichment (6-mer frequency, TF over GST control)"
same,binding signal,ETV3L,"1.18 fold enrichment (6-mer frequency, TF over GST control)"
same,binding signal,ETS2,"1.18 fold enrichment (6-mer frequency, TF over GST control)"
same,binding signal,ELF5,"1.08 fold enrichment (6-mer frequency, TF over GST control)"
same,binding signal,ETV3,"1.09 fold enrichment (6-mer frequency, TF over GST control)"
same,binding signal,ETV6,"1.13 fold enrichment (6-mer frequency, TF over GST control)"
